In PubChem BioAssay (NCATS):
Records with an inconclusive call do not appear. Active and inactive are the calls of the source. The call rests on the fitted dose curve; in most records, active means well fitted cell-killing curve with a large enough effect; inconclusive means small, poorly fitted or top-dose-only effect, or effect the other way; inactive means flat fitted curve, though single readings scatter.

Columns and labels:
Assay in all cases: Primary qHTS to identify gynecologic anti-cancer compounds using libraries of approved drugs and bioactive compounds (AID 1345084); further: nearly all actives have a fitted effect of over 55% in size
C33A = details: Gynecologic cancer cell panel viability, ATPlite luminescence, 48 h; series mostly up to 57.5 µM
In short: (§1)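 In this quantitative HTS, cell killing is estimated from loss of ATP-dependent luciferase light. Cells see five compound concentrations over a 48 h exposure.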

CAOV3 = details: Gynecologic cancer cell panel viability, ATPlite luminescence, 48 h; series mostly up to 57.5 µM
In short: as §1

CASKI = details: Gynecologic cancer cell panel viability, ATPlite luminescence, 48 h; series mostly up to 57.5 µM
In short: as §1

Es-2 = details: Gynecologic cancer cell panel viability, ATPlite luminescence, 48 h; series mostly up to 57.5 µM
In short: as §1

HeLa = details: Gynecologic cancer cell panel viability, ATPlite luminescence, 48 h; series mostly up to 57.5 µM
In short: as §1

Hek293T = details: Gynecologic cancer cell panel viability, ATPlite luminescence, 48 h, control line for the selectivity index; series mostly up to 57.5 µM
In short: as §1

JEG-3 = details: Gynecologic cancer cell panel viability, ATPlite luminescence, 48 h; series mostly up to 57.5 µM
In short: as §1

OV90 = details: Gynecologic cancer cell panel viability, ATPlite luminescence, 48 h; series mostly up to 57.5 µM
In short: as §1

PA-1 = details: Gynecologic cancer cell panel viability, ATPlite luminescence, 48 h; series mostly up to 57.5 µM
In short: as §1

SKOV3 = details: Gynecologic cancer cell panel viability, ATPlite luminescence, 48 h; series mostly up to 57.5 µM
In short: as §1

Tov-21-G = details: Gynecologic cancer cell panel viability, ATPlite luminescence, 48 h; series mostly up to 57.5 µM
In short: as §1

Tov112D = details: Gynecologic cancer cell panel viability, ATPlite luminescence, 48 h; series mostly up to 57.5 µM
In short: as §1
On the % scale 0 is the no-effect control and ±100 the full control effect.

CO[C@H]1/C=C\O[C@@]2(C)Oc3c(C)c(O)c4c(O)c(c5c(nc6cc(C)ccn65)c4c3C2=O)NC(=O)/C(C)=C\C=C/[C@H](C)[C@H](O)[C@@H](C)[C@@H](O)[C@@H](C)[C@H](OC(C)=O)[C@@H]1C
inactive: Potency (C33A) | Potency (CAOV3) | Potency (CASKI) | Potency (Es-2) | Potency (HeLa) | Potency (Hek293T) | Potency (JEG-3) | Potency (OV90) | Potency (PA-1) | Potency (SKOV3) | Potency (Tov-21-G) | Potency (Tov112D)

C=C1CC[C@H]2[C@@](C)(CCC(O)[C@@]2(C)CO)[C@@H]1CCC1=CCOC1=O (stereo partly specified)
inactive: Potency (C33A) | Potency (CAOV3) | Potency (CASKI) | Potency (Es-2) | Potency (HeLa) | Potency (Hek293T) | Potency (JEG-3) | Potency (OV90) | Potency (PA-1) | Potency (SKOV3) | Potency (Tov-21-G) | Potency (Tov112D)

O=C(OC[C@@]1(O)CO[C@@H](O[C@H]2[C@H](Oc3ccc(O)cc3)O[C@H](CO)[C@@H](O)[C@@H]2O)[C@@H]1O)c1ccc(O)cc1
inactive: Potency (C33A) | Potency (CAOV3) | Potency (CASKI) | Potency (Es-2) | Potency (HeLa) | Potency (Hek293T) | Potency (JEG-3) | Potency (OV90) | Potency (PA-1) | Potency (SKOV3) | Potency (Tov-21-G) | Potency (Tov112D)

O=C(NCc1cccc(O)c1)c1cc2cc(F)ccc2[nH]1
inactive: Potency (C33A) | Potency (CAOV3) | Potency (CASKI) | Potency (Es-2) | Potency (HeLa) | Potency (Hek293T) | Potency (JEG-3) | Potency (OV90) | Potency (PA-1) | Potency (SKOV3) | Potency (Tov-21-G) | Potency (Tov112D)

CC(C)CC(=O)O[C@@H]1OC=C(CO[C@@H]2O[C@H](CO)[C@@H](O)[C@H](O)[C@H]2O)[C@H]2[C@@H]3O[C@H]3[C@@](O)(CO)[C@@H]12
inactive: Potency (C33A) | Potency (CAOV3) | Potency (CASKI) | Potency (Es-2) | Potency (HeLa) | Potency (Hek293T) | Potency (JEG-3) | Potency (OV90) | Potency (PA-1) | Potency (SKOV3) | Potency (Tov-21-G) | Potency (Tov112D)

CC(=O)OC1CC2(C)C3=CCC4(C)C5C(O)C(O)C(C(C)C)C5(C)CCC4(C)C3CCC2C(C)(C)C1OC1OC(CO)C(O)C(O)C1O (stereo unspecified)
inactive: Potency (C33A) | Potency (CAOV3) | Potency (CASKI) | Potency (Es-2) | Potency (HeLa) | Potency (Hek293T) | Potency (JEG-3) | Potency (OV90) | Potency (PA-1) | Potency (SKOV3) | Potency (Tov-21-G) | Potency (Tov112D)

C[C@@H]1CN(Cc2ncccn2)C[C@H]1c1nc2c(cnn2C2CCOCC2)c(=O)[nH]1
inactive: Potency (C33A) | Potency (CAOV3) | Potency (CASKI) | Potency (Es-2) | Potency (HeLa) | Potency (Hek293T) | Potency (JEG-3) | Potency (OV90) | Potency (PA-1) | Potency (SKOV3) | Potency (Tov-21-G) | Potency (Tov112D)

CC1OC(OC2C(C)OC(OC3C(OC(=O)C45CCC(C)(C)CC4C4=CCC6C7(C)CCC(OC8OC(C(=O)O)C(O)C(O)C8OC8OC(CO)C(O)C(OC9OC(C)C(O)C(O)C9O)C8O)C(C)(CO)C7CCC6(C)C4(C)CC5)OC(CO)C(O)C3O)C(O)C2O)C(O)C(O)C1O (stereo unspecified)
inactive: activity change, negative = cytotoxicity (C33A) 1.01% [at 6.55 µM] | activity change, negative = cytotoxicity (CAOV3) 6.9% [at 6.55 µM] | activity change, negative = cytotoxicity (CASKI) 16.9% [at 6.55 µM] | activity change, negative = cytotoxicity (Es-2) 0.662% [at 6.55 µM] | activity change, negative = cytotoxicity (HeLa) 5.48% [at 6.55 µM] | activity change, negative = cytotoxicity (Hek293T) -2.51% [at 6.55 µM] | activity change, negative = cytotoxicity (JEG-3) 4.23% [at 6.55 µM] | activity change, negative = cytotoxicity (OV90) 11.5% [at 6.55 µM] | activity change, negative = cytotoxicity (PA-1) 0.842% [at 6.55 µM] | activity change, negative = cytotoxicity (SKOV3) 0% [at 6.55 µM] | activity change, negative = cytotoxicity (Tov-21-G) 2.91% [at 6.55 µM] | activity change, negative = cytotoxicity (Tov112D) 13.7% [at 6.55 µM]

Cc1cc(C)c2c(N)c(C(=O)NCc3ccc(Cl)cc3)sc2n1
inactive: Potency (C33A) | Potency (CAOV3) | Potency (CASKI) | Potency (Es-2) | Potency (HeLa) | Potency (Hek293T) | Potency (JEG-3) | Potency (OV90) | Potency (PA-1) | Potency (SKOV3) | Potency (Tov-21-G) | Potency (Tov112D)

COC(=O)c1ccc(OC(CO)C(O)c2ccc(O)c(OC)c2)c(OC)c1 (stereo unspecified)
inactive: Potency (C33A) | Potency (CAOV3) | Potency (CASKI) | Potency (Es-2) | Potency (HeLa) | Potency (Hek293T) | Potency (JEG-3) | Potency (OV90) | Potency (PA-1) | Potency (SKOV3) | Potency (Tov-21-G) | Potency (Tov112D)

CC1OC(OC2C(O)C(OC3CCC4(C)C(CCC5(C)C4CC=C4C6CC(C)(COC7OC(CO)C(O)C(O)C7O)CC(O)C6(C)CCC45C)C3(C)C)OC(C(=O)O)C2O)C(O)C(O)C1OC1OCC(O)C(O)C1O (stereo unspecified)
inactive: activity change, negative = cytotoxicity (C33A) 5.66% [at 11.6 µM] | activity change, negative = cytotoxicity (CAOV3) -0.364% [at 11.6 µM] | activity change, negative = cytotoxicity (CASKI) -2.68% [at 11.6 µM] | activity change, negative = cytotoxicity (Es-2) 8.83% [at 11.6 µM] | activity change, negative = cytotoxicity (HeLa) 12.4% [at 11.6 µM] | activity change, negative = cytotoxicity (Hek293T) 11.9% [at 11.6 µM] | activity change, negative = cytotoxicity (JEG-3) 10.4% [at 11.6 µM] | activity change, negative = cytotoxicity (OV90) 0.532% [at 11.6 µM] | activity change, negative = cytotoxicity (PA-1) 13.5% [at 11.6 µM] | activity change, negative = cytotoxicity (SKOV3) 37.6% [at 11.6 µM] | activity change, negative = cytotoxicity (Tov-21-G) 6.66% [at 11.6 µM] | activity change, negative = cytotoxicity (Tov112D) 7.29% [at 11.6 µM]

C/C=C/c1cc(OC)c2c(c1)[C@@H](C)[C@@H](c1ccc(O)c(OC)c1)O2
inactive: Potency (C33A) | Potency (CAOV3) | Potency (CASKI) | Potency (Es-2) | Potency (HeLa) | Potency (Hek293T) | Potency (JEG-3) | Potency (OV90) | Potency (PA-1) | Potency (SKOV3) | Potency (Tov-21-G) | Potency (Tov112D)

CC(=O)C12OC(C)(C)OC1CC1C3CCC4=CC(=O)C=CC4(C)C3(F)C(O)CC12C (stereo unspecified)
inactive: Potency (C33A) | Potency (CAOV3) | Potency (CASKI) | Potency (Es-2) | Potency (HeLa) | Potency (Hek293T) | Potency (JEG-3) | Potency (OV90) | Potency (PA-1) | Potency (SKOV3) | Potency (Tov-21-G) | Potency (Tov112D)
